Source: PubChem BioAssay (several laboratories)
CYP2C9 activ – activators of human CYP2C9. activation factor at 5 µM. 96,000 tested, 1.4% active. recombinant CYP2C9, luciferin-H conversion, luminescence; stronger effect = higher value; factor 1 = untreated enzyme, 0 = blocked. P11712. AID 1024;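 active = activation factor of 2 or more for CYP2C9 at a 5 µM dose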;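 also: 0 = sulfaphenazole-blocked wells and 1 = vehicle-only wells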
CYP2C19 inh – blocks human cytochrome P450 2C19 | P33261 | inhibition, % at 5 µM | 96,000 tested, 21% active | CYP2C19 Supersomes, luciferin-H EGE luminescence, 30 min;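 active = CYP2C19 inhibition above a set limit at 5 µM in the primary screen, cut at about 50% in these data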;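 also: plate controls were negative control wells for no effect and 2.5 mM tranylcypromine positive control for full effect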
Target sequence (P33261 whole entry, looked up): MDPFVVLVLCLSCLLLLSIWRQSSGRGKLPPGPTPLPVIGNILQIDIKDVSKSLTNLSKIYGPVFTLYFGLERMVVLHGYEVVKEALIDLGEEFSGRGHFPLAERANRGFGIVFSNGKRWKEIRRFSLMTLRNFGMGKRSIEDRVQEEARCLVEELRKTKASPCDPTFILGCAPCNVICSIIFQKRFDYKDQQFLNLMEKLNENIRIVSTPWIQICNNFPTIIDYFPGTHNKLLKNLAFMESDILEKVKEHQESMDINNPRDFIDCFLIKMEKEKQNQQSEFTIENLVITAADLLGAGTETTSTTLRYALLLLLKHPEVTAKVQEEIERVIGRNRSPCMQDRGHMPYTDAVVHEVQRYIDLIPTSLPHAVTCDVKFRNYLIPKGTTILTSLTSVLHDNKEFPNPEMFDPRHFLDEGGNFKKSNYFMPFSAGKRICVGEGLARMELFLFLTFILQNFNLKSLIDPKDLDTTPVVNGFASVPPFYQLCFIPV
CYP2C9 inhib – inhibitors of human CYP2C9; CYP2C9 Supersomes, luciferin-H conversion, luminescence; inhibition, % at 5 µM; 96,000 tested, 20% active; AID 777;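 active = blocking of liver enzyme CYP2C9 beyond about 50% at 5 µM, limit read from the data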
MRP resist rev – reverses drug resistance mediated by MRP | H69AR cells + 2 uM doxorubicin, CellTiter-Glo, 72 h | AID 602 | differential viability (reversal), % at 10 µM | 85,000 tested, 0.04% active;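 active = viability drop by adding the cancer drug above about 55%, with treated viability meeting a 40% cutoff, limit read from the data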;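 also: viability without doxorubicin minus viability with 2 µM doxorubicin for each compound; larger differential means the compound sensitizes cells more to doxorubicin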
MRP1 act – MRP-1 activation | H69AR cells + doxorubicin, viability rescue, CellTiter-Glo | viability increase, % at 10 µM | 140,000 tested, 0.61% active;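 active = viability gain under doxorubicin at or above a set limit, the compound median plus 3 SD, cut at about 4.7% in these data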;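 also: MRP-1 overexpressing cells given doxorubicin 25 µM after compound pretreatment; 18-22 h compound pretreatment then 72 h with doxorubicin before readout; 0% = doxorubicin-only wells and 100% = vehicle-treated cells without doxorubicin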
CYP2C19 activ – increases human CYP2C19 enzyme activity | recombinant CYP2C19, luciferin-H EGE luminescence; stronger effect = higher value; 0 = fully inhibited enzyme, 1 = untreated enzyme | activation factor at 5 µM | 96,000 tested, under 10 active | AID 1025;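 active = activation factor of at least 2 at 5 µM in the primary screen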;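 also: 0 = wells with 2.5 mM tranylcypromine and 1 = vehicle-only wells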
Active calls of the source: *; nt = no result shown. A selection: hits, their analogues and other compounds. The true share with any hit is near 21%.

SMILES | CYP2C9 activ | CYP2C19 inh | CYP2C9 inhib | MRP resist rev | MRP1 act | CYP2C19 activ
O=C(NCc1cccs1)c1cccnc1Cl | nt | nt | nt | nt | -1 | nt
CCC(=O)Nc1ccccc1C(=O)OCc1ccc(C(=O)c2ccccc2)cc1 | 0.4 | 42 | 62* | nt | -1 | 0.6
COC(=O)c1c(NC(=S)Nc2ccc(F)cc2[N+](=O)[O-])sc2c1CCCCC2 | nt | nt | nt | nt | -2 | nt
CCC1(C)Cc2c(sc3nnn(Cc4ccccc4Cl)c(=O)c23)CO1 (stereo unspecified) | 0.2 | 42 | 76* | nt | 8.0* | 0.6
CC(=O)Nc1ccc(N2C(=O)c3cccc(NC(C)=O)c3C2=O)cc1 | nt | nt | nt | nt | 0 | nt
CN(C)c1ccc(-c2nnn(CC(=O)N3c4ccccc4CCc4ccccc43)n2)cc1 | 0.2 | 71* | 77* | -10 | -2 | 0.3
Cc1ccc(C2CC(c3ccccc3OC(F)F)Nc3ncnn32)cc1 (stereo unspecified) | 0.9 | 27 | 8 | nt | -1 | 0.7
CCOC(=O)/C(=C\Nc1ccc(OC(F)(F)F)cc1)Sc1ncc(C(F)(F)F)cc1Cl | 0.5 | 40 | 48 | 17 | 0 | 0.6
O=C(CNS(=O)(=O)c1cccc2nonc12)NCc1ccc(F)cc1 | 0.5 | 53* | 49 | nt | -2 | 0.5
O=C(NCCC1=CCCCC1)C(=O)NCc1ccccc1 | nt | nt | nt | nt | -3 | nt
CC(=O)NCCn1c(SCC#N)nc2ccccc2c1=O | 0.9 | 24 | 6 | 13 | -2 | 0.8
O=C1c2ccccc2C(Nc2ccc(Cl)cn2)N1Cc1ccccc1 (stereo unspecified) | 0.3 | 81* | 70* | nt | -3 | 0.2
CCN(CC)CCCN1C(=O)C(=O)/C(=C(/O)c2ccc(OC)c(Cl)c2)C1c1ccco1 (stereo unspecified) | 1 | -9 | 1 | 0 | nt | 1.1
CCCCn1nnc(NC(=O)CC23CC4CC(CC(C4)C2)C3)n1 | 1.1 | 5 | -12 | -5 | 0 | 0.9
O=C(CN1CCC(C(=O)c2ccc(F)cc2)CC1)Nc1ccc(F)cc1 | nt | nt | nt | 2 | -5 | nt
CCCC1CCC(c2nc(-c3cccnc3)no2)CC1 (stereo unspecified) | 1 | 43 | 4 | 25 | 1 | 0.6
O=S(=O)(Nc1nc2ccccc2[nH]1)c1ccc2ccccc2c1 | 0.6 | 74* | 44 | 2 | 0 | 0.3
Cc1ccc(C(C(=O)NCCc2ccccc2)N(C(=O)c2csnn2)C2CC2)o1 (stereo unspecified) | 0.8 | 40 | 23 | 7 | 0 | 0.6
Cc1onc(-c2ccccc2Cl)c1C(=O)Nc1ccc2c(c1)OCO2 | 0.5 | 71* | 53* | nt | 0 | 0.3
CCNc1nc(NC(C)C)nc(OCCNS(=O)(=O)c2cc(C)ccc2C)n1 | 1.4 | 50 | -40 | -12 | -3 | 0.5
CCN(CC)C(=O)Oc1cc(=O)n2c3c(cccc13)CCC2 | nt | nt | nt | nt | 1 | nt
COc1ccc(-c2noc(CCC(=O)N3CCN(Cc4ccccc4)CC3)n2)cc1 | 0 | 94* | 95* | 22 | 0 | 0.1
Cc1ccc(C(C)C)c(OCCN)c1 | 0.8 | 9 | 23 | -16 | -1 | 0.9
O=C(c1cccs1)c1cn(CC(=O)N2CCc3ccccc3C2)c2ccccc12 | 0.1 | 84* | 91* | 8 | -2 | 0.2
CN(CC(=O)O/N=C(\N)c1ccccn1)S(=O)(=O)c1cc(Cl)ccc1Cl | 1.5 | 14 | -54 | nt | -1 | 0.9
SMILES | CYP2C9 activ | CYP2C19 inh | CYP2C9 inhib | MRP resist rev | MRP1 act | CYP2C19 activ
Cc1c(NC(=O)C2CCCN2S(=O)(=O)c2ccc(Cl)cc2)c(=O)n(-c2ccccc2)n1C (stereo unspecified) | 1.2 | -15 | -18 | 6 | 0 | 1.2
O=C(Nc1nccs1)c1ccc2c(=O)n3c(nc2c1)CCCCC3 | nt | nt | nt | nt | -2 | nt
CCOC(=O)c1cnc(SCc2cccc(C)c2)nc1N | 1.7 | 18 | -70 | 12 | 2 | 0.8
N#Cc1nc(-c2ccc(Cl)cc2)oc1NCc1ccco1 | 0.1 | 14 | 85* | 17 | -2 | 0.9
C=CCc1ccc(OCCCCCN2CCOCC2)c(OC)c1 | 0.8 | 64* | 17 | 2 | -2 | 0.4
Cn1nnnc1SCCNC/C=C/c1ccccc1 | 0.9 | 80* | 8 | 2 | -1 | 0.2
CCOC(=O)c1oc2ccccc2c1NC(=O)c1cccc(OC)c1OC | 0.3 | 67* | 66* | -28 | -5 | 0.3
Cc1noc(C)c1CSc1nc2ccccc2s1 | 0.6 | 94* | 39 | -3 | -2 | 0.1
COCCn1c(SCC(=O)Nc2ccc(S(N)(=O)=O)cc2)nc2ccccc21 | 0.3 | -22 | 68* | nt | 0 | 1.2
O=S(=O)(Nc1nc2ccccc2nc1NCCN1CCOCC1)c1cccc(Cl)c1 | 0 | 0 | 98* | 6 | -3 | 1
Cn1c2c(c(=O)n(C)c1=O)C(CC(=O)Nc1ccccc1)C(=O)N2 (stereo unspecified) | 0.7 | 40 | 26 | -5 | 0 | 0.6
COc1ccc(-c2cc3ccccc3n2CC(O)CN2CCN(CCO)CC2)cc1 (stereo unspecified) | 0.9 | 12 | 10 | 11 | -4 | 0.9
Cc1occc1C(=O)NNC(=O)Cc1ccccc1 | 0.7 | 12 | 26 | nt | -1 | 0.9
Cc1ccc(Nc2nc3c([nH]2)c(=O)n(C)c(=O)n3C)cc1 | 0.4 | 9 | 60* | -3 | -2 | 0.9
CCCn1c2c(c(O)c(C(=O)Nc3ccc(OC)cc3)c1=O)CCCC2 | 0.2 | 6 | 79* | -15 | 0 | 0.9
CCOc1ccc(S(=O)(=O)Nc2ccc(S(=O)(=O)N3CCCCC3)cc2)cc1 | 0.1 | 53* | 86* | 5 | -2 | 0.5
Cc1noc(C)c1COc1cccc(C(=O)Nc2ccc(OCc3ccccc3)cc2)c1 | 0.3 | 62* | 73* | 3 | -3 | 0.4
COc1cc(S(=O)(=O)NCCCN2CCOCC2)ccc1Cl | 2.4* | 75* | -141 | -7 | 0 | 0.3
CCCC(NS(=O)(=O)c1ccc(Br)cc1)C(=O)O (stereo unspecified) | 0.8 | 25 | 18 | 19 | -2 | 0.8
Cc1cc(-c2ccccc2)nc2[nH]n(-c3ccccc3)c(=O)c12 | 0.4 | 10 | 59* | 3 | -1 | 0.9
COC(=O)Nc1ccc(S(=O)(=O)Nc2ccc(C)cc2)cc1 | 0.8 | 7 | 17 | nt | 0 | 0.9
Cc1ccc(-c2nc3ccccc3o2)cc1NC(=O)c1ccc2c(c1)OCO2 | 0.3 | 50 | 70* | 0 | -3 | 0.5
CCOC(=O)c1c(-c2ccccc2)csc1NC(=O)CSc1ccccc1 | nt | nt | nt | nt | 0 | nt
c1ccc(N2CCN(c3nnc(Cc4cccnc4)c4ccccc34)CC2)nc1 | 0.7 | 53* | 26 | -2 | 0 | 0.5
O=C(Cc1ccc(-c2ccccc2)cc1)NCCN1CCOCC1 | 0.6 | 72* | 42 | 13 | -2 | 0.3
O=C(Nc1ccc(Cl)c(Cl)c1)N1CCSCC1 | nt | nt | nt | 8 | 0 | nt
Clc1cccc(Nc2c3c(nc4ncnn24)CCC3)c1 | 0.9 | 60* | 15 | -13 | -1 | 0.4
COC(=O)c1ccc(NC(=O)CCNS(=O)(=O)c2cccc3nonc23)cc1 | 0.7 | 72* | 26 | 6 | -3 | 0.3
